In PubChem BioAssay (NCI) one finds growth data, which are given here for 31 compounds.

The panel holds about 83,000 compounds, 20% with a hit somewhere; the sample as a whole holds those more often.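 Plates (96-well) were seeded with cells, treated with compound at one concentration, and incubated for 48 hours before percent growth was determined.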 Active and inactive are the calls of the source. Rule for the calls: active = growth percent below 10; inactive = the rest.

The test relates to TK-10 renal. Put plainly: NCI-60 one-dose screen, 48 h (100 = growth as untreated, 0 = no growth, -100 = all killed). The settings on record: 10 µM unless noted.
In the case of `COc1cc2c(cc1O)CC[C@@H]1[C@@H]2CC[C@]2(C)[C@@H](NCCN(C)C)CC[C@@H]12`, the growth is -95.8% (active).
As for `COc1cccc2c1C(=O)c1c(O)c3c(c(O)c1C2=O)C[C@](O)(C(=O)CO)C[C@H]3O[C@@H]1C[C@@H](NC(=O)CCCN(C)C2(c3ccc(F)cc3)CC3CCC2C3)[C@H](O)[C@@H](C)O1` (stereo partly specified), the growth was 54.6% (inactive).
Take `O=c1cc(CSc2nnc(SCc3cc(=O)oc4c3ccc3ccccc34)o2)c2ccc3ccccc3c2o1`: the growth is 98.8% (inactive).
The value for `COc1cc2c(cc1O)CC[C@@H]1[C@@H]2CC[C@]2(C)[C@@H](OCCN(C)C)CC[C@@H]12` was 85.1% (inactive); that for `COc1ccc(-c2nnc(SCC(=O)c3ccc(Cl)cc3)o2)cc1` was 95.9% (inactive).
Take `NC(=NCCCOc1ccc(Cl)cc1)Nc1ccc(C(F)(F)F)cc1`: the growth was 76.1% (inactive).
The value for `CNC(=O)c1cc(Oc2ccc(NC(=O)Nc3ccc(Cl)c(OC(F)(F)F)c3)c(F)c2)ccn1` was 37.3% (inactive); that for `COc1ccc2c(c1)C(=O)/C(=C/c1cccnc1)CC2` was 97.7% (inactive); that for `COc1cccc(-c2nc(SCC(=O)Nc3ccc(C(=O)/C=C/c4ccc(OC)c(OC)c4)cc3)[nH]c(=O)c2C#N)c1` was 109% (inactive).
The same measure for `CCCn1c(=O)[nH]c(N)c([C@H]2c3ccccc3Oc3[nH]c(=O)n(CCC)c(=O)c32)c1=O`: 79% (inactive); for `C=C1C(=O)O[C@H]2[C@H]1CC/C(COC(=O)NCc1ccc(OC)c(OC)c1)=C\CC[C@@]1(C)O[C@@H]21`: 50.9% (inactive); for `N#CN1CC[C@H](C(=O)Nc2cc3cc(C(N)=O)ccc3cn2)C1`: -17.7% (active).
The value for `O=C1/C(=C/c2ccccc2O)N=C2SCCCN12` was 109% (inactive); that for `COc1ccc(CN2c3ccccc3Sc3ccccc32)c(C(F)(F)F)c1` was 65.5% (inactive); that for `COc1ccc(-c2nc(SCC(=O)Nc3ccc(C(=O)/C=C/c4ccc(Cl)cc4)cc3)[nH]c(=O)c2C#N)cc1` was 102% (inactive).
For `COc1ccc2c(c1)CC/C(=C\c1cncc(Br)c1)C2=O`, the growth was 85% (inactive).
The value for `COc1ccc2c(c1)C(=O)/C(=C/c1ccccn1)CC2` was 55.7% (inactive); that for `Cc1nc(Nc2ccc(F)c(Cl)c2)sc1C(=O)O` was 21% (inactive).
The same measure for `CCOC(=O)c1sc(Nc2ccc(Cl)cc2)nc1C`: 26.5% (inactive); for `CC(=O)c1cc(C(=O)c2ccc3c(c2)Sc2ccccc2N3)n2ccccc12`: 59.2% (inactive); for `CC(=O)O[C@H]1C(=O)[C@@]2(C)[C@H]([C@H](OC(=O)c3ccccc3)[C@]3(O)C[C@H](OC(=O)[C@H](OC(=O)CCC(=O)OC4CCC(S/N=C(N)/N=C(\N)N(C)C)CC4)[C@@H](NC(=O)c4ccccc4)c4ccccc4)C(C)=C1C3(C)C)[C@]1(OC(C)=O)CO[C@@H]1C[C@@H]2O` (stereo partly specified): 48.9% (inactive).
The value for `CC(=O)OC[C@H]1O[C@H](OC(C)=O)[C@H](NC(=O)/C=C/CCl)[C@@H](OC(C)=O)[C@@H]1OC(C)=O` was 75% (inactive); that for `COc1cc(-c2nc(C(=O)NCC(=O)NO)nn2-c2ccc(Cl)cc2)cc(OC)c1OC` was 96.9% (inactive).
Consider `C=C1C(=O)O[C@H]2[C@H]1CC/C(COC(=O)NCCc1ccc(OC)c(OC)c1)=C\CC[C@@]1(C)O[C@@H]21`, for which the growth is 36% (inactive).
The value for `Cc1ccc2oc(=O)cc(C3c4ccc([nH]4)C(c4cc(=O)oc5ccc(C)cc45)c4ccc([nH]4)C(c4cc(=O)oc5ccc(C)cc45)c4ccc([nH]4)C(c4cc(=O)oc5ccc(C)cc45)c4ccc3[nH]4)c2c1` (stereo unspecified) was -22.2% (active); that for `COc1cccc2c1C(=O)c1c(O)c3c(c(O)c1C2=O)C[C@](O)(C(=O)CO)C[C@H]3O[C@@H]1C[C@@H](NC(=O)CCCCCN(C)C2(c3ccc(F)cc3)CC3CCC2C3)[C@H](O)[C@@H](C)O1` (stereo partly specified) was 68.7% (inactive); that for `NC(=NCCCC1(c2ccccc2)CCCC1)Nc1ccc(Cl)cc1` was 71.1% (inactive).
As to `CCC#CC[C@H](O)C/C=C1/C(=O)C=C[C@@H]1C/C=C\CCCC(=O)OC`, the growth was 2.33% (active).
The same measure for `CNC(=O)c1cc(Oc2ccc(NC(=O)Nc3ccc(Cl)c(SC)c3)c(F)c2)ccn1`: 55.3% (inactive); for `c1ccc2[nH]c(-c3ccc(Nc4nc(N5CCCC5)nc5[nH]ncc45)cc3)nc2c1`: -6.9% (active); for `CC/C=C\C/C=C\C[C@H]1C/C=C2/C(=O)C=C[C@@H]2C/C=C\CCC(=O)O1`: 7.69% (active).
